# Screen size: about 310,000 compounds; about 14,000 (4.5%) showed an effect of 50% or more. Effects have a minus sign here. Many of the other results were omitted from the sample, so strong results are more common in it than they were.
# Molecular target: human ether-à-go-go-related gene (hERG) potassium channel (human, UniProt Q12809)
# Assay: primary screen, population patch clamp on CHO cells stably expressing hERG; higher = less effect of the substance
# 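Further: peak tail current of the secondary pulse compared with the same well before compound.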
# Chain of human ether-à-go-go-related gene (hERG) potassium channel (Q12809 whole entry, looked up): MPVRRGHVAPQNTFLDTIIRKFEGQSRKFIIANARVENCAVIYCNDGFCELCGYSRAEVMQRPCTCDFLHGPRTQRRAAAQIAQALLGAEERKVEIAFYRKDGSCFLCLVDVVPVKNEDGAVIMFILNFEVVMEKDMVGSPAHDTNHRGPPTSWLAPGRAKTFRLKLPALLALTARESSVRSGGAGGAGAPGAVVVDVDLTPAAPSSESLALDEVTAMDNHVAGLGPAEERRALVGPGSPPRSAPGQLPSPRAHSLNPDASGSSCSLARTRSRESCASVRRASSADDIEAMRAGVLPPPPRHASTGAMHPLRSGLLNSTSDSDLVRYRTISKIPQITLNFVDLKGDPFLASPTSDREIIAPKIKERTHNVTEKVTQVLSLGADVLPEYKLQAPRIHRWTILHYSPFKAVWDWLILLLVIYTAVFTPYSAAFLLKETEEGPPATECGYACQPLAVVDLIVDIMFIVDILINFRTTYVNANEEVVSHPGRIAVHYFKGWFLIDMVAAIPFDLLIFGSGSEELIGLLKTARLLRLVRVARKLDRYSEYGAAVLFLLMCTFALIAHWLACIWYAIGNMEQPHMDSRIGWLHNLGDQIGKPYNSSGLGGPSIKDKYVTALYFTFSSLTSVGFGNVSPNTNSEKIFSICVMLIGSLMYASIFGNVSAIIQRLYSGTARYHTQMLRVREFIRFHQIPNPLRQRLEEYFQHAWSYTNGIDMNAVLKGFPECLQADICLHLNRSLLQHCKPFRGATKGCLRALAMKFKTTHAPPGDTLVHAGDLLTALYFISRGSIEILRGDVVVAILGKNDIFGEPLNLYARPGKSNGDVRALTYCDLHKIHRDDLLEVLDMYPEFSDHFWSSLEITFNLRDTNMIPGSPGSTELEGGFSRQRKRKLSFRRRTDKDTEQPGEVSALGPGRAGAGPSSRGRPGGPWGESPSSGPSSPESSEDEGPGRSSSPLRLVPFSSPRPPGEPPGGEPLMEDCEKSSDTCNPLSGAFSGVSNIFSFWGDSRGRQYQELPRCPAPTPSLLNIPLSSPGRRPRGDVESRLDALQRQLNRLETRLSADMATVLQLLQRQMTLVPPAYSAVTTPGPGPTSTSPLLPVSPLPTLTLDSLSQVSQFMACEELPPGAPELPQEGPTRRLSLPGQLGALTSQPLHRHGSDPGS
row,SMILES,"hERG current change (%, negative = inhibition) at 10uM"
1,CC(=O)Nc1ccc(S(=O)(=O)N(C)S(=O)(=O)c2ccc(F)cc2)cc1,-63.3%
2,C=CCN1C(=O)C(CC(=O)O)SC1=Nc1c(C)n(C)n(-c2ccccc2)c1=O (centres unmarked),1.73%
3,CC1=C(C(=O)OC2CCC(C)CC2)C(c2ccc(O)c([N+](=O)[O-])c2)NC(=O)N1 (centres unmarked),-0.635%
4,COc1ccccc1C(=O)NCC(=O)OCC(=O)c1cccc2ccccc12,4.06%
5,O=S(=O)(NCCc1ccncc1)c1ccccc1,4.04%
6,CN(CC#CC(O)(c1ccccc1)c1ccccc1)C(C)(C)C,-69%
7,O=C(C1=C[C@H](c2ccc(C(F)(F)F)cc2)C[C@H](OCc2ccc(CO)cc2)O1)N1CCN(Cc2ccccc2)CC1,-15.2%
8,CC1(C)C(/C=C/C=C/C=C/C=C2\N(CCCCS(=O)(=O)[O-])c3ccc4ccccc4c3C2(C)C)=[N+](CCCCS(=O)(=O)[O-])c2ccc3ccccc3c21.[Na+],-15.5%
9,Cc1nc2c(-c3ccc(F)cc3)c(C)nn2c(C)c1CCC(=O)Nc1ccccc1,0.666%
10,CCOC(=O)c1sc(N(Cc2ccccc2)C(=O)COC(=O)c2cnccn2)nc1C,0.26%
11,COc1cccc(CN(C(=O)COc2ccccc2[N+](=O)[O-])C2CCS(=O)(=O)C2)c1 (centres unmarked),-42%
12,COc1cccc(CN2CCN(Cc3cccc(Oc4ccccc4)c3)CC2)c1OC.O=C(O)C(=O)O,-21.7%
13,O=C(c1ccc2c(c1)N(Cc1ccccc1)CCS2)N1CCCCC1,-32.9%
14,COc1ccc(CCNC(=O)C(=O)NCC2OCCN2S(=O)(=O)c2ccc(OC)cc2)cc1 (centres unmarked),-47.3%
15,O=C(c1cc(Cl)ccc1Cl)N1CCN(Cc2ccccc2)CC1,5.54%
16,CCn1c(N2CCN(S(=O)(=O)CC)CC2)nc2ccccc21,-37.7%
17,CN(C)C(=O)c1noc2cc([N+](=O)[O-])ccc12,-12%
18,CS(=O)(=O)NNC(=O)c1cc2cc3ccccc3nc2s1,9.84%
19,CCCOc1cccc(C(=O)N2CCN(C(=O)C3CCCO3)CC2)c1 (centres unmarked),7.15%
20,CC(C)c1onc(C(=O)N2C(C)CCCC2C)c1[N+](=O)[O-] (centres unmarked),18.8%
21,COc1ccc(CNC(=O)C2(CC3CC(c4ccccc4)=NO3)CCN(C(=O)Cc3ccc(F)cc3)CC2)cc1 (centres unmarked),18.1%
22,CCOCCn1c(CN2CCN(C(=O)c3ccco3)CC2)nc2c1c(=O)n(C)c(=O)n2C,-3.37%
23,Cl.OC(COC(c1ccc(Cl)cc1)c1ccc(Cl)cc1)CN1CCN(c2ccccn2)CC1 (centres unmarked),-82.4%

row,SMILES,"hERG current change (%, negative = inhibition) at 10uM"
1,Cc1[nH]c(-c2ccc(F)cc2)cc1C(=O)N1CCN(c2ccccc2F)CC1,-70.3%
2,COc1ccc(C(=O)COC(=O)CN2C(=O)NC(C)(C)C2=O)cc1OC,-1.87%
3,COc1ccc(C(OCC(O)CN2CCC(O)CC2)c2ccc(OC)cc2)cc1 (centres unmarked),-48%
4,CN(C)c1ccc(CN(Cc2ccco2)C(=O)c2ccco2)cc1,-30.1%
5,O=C(c1cccc(S(=O)(=O)N2CCOCC2)c1)N1CCN(C/C=C/c2ccccc2)CC1,-46.3%
6,S=C(NC1CCCC1)N1CCN(c2ncccn2)CC1,-19.3%
7,COc1ccc(C(=O)Nc2nnc(S(=O)(=O)N3CCCCCC3)s2)cc1OC,-0.855%
8,Cc1ccc(S(=O)(=O)N(CC(=O)NCC2CCCO2)Cc2ccc(F)cc2)cc1 (centres unmarked),-10.6%
9,CCOC(=O)C1CCCCC12C(C#N)=C(N)Oc1n[nH]c(C)c12 (centres unmarked),10.1%
10,Cc1ccc(C(=O)NCCOc2ccc(Cl)cc2)cc1,1.42%
11,O=C(Cc1ccccc1)NCCc1c[nH]c2ccccc12.O=C(O)C(=O)O,16.4%
12,O=C(O)C1CC(=O)N(CCc2ccccc2)C1 (centres unmarked),6.79%
13,Cn1c(=O)[nH]c(=O)c2c1nc(CN1CCN(Cc3ccccc3)CC1)n2CC(N)=O,7.32%
14,COc1ccccc1NC(=O)C1CCN(S(=O)(=O)c2cccs2)CC1,-7.13%
15,O=c1[nH]c(=O)n(C2CCCCCC2)c(O)c1C=NC1CCN(Cc2ccccc2)CC1,-53.2%
16,CC1CCCN(C(=O)COC(=O)C2CCN(S(=O)(=O)c3c(Cl)cccc3Cl)CC2)C1 (centres unmarked),-39.4%
17,Cn1ncc(C#N)c1/N=C/N(Cc1ccccc1)Cc1ccccc1,-9.12%
18,CCC1=C/C(=C/c2sc3ccccc3[n+]2CC)CC(C)(C)C1.[I-],11.5%
19,Cc1nc2ccccc2c(=O)n1NC(=O)c1cncc(Br)c1,14.9%
20,O=C(O)C(=O)O.O=[N+]([O-])c1ccc(S(=O)(=O)N2CCN(C3CCN(Cc4ccccc4)CC3)CC2)cc1,-78.2%
21,CCn1c(SCC(=O)Nc2cc(C)on2)nnc1-c1ccc(S(=O)(=O)N2CCCC2)cc1,-1.7%
22,Cn1cc(/C=C(\NC(=O)c2ccccc2Cl)C(=O)NCCN2CCOCC2)c2ccccc21,-30%
23,Cc1ccc(NC(=O)C(=O)NCCN2CCN(C(=S)Nc3ccccc3)CC2)cc1,-19.1%

row,SMILES,"hERG current change (%, negative = inhibition) at 10uM"
1,Cc1ccc2c(c1)C1CN(C)CCC1N2CC(=O)N(C)c1ccccc1 (centres unmarked),6.34%
2,O=C(CSc1nnc(-c2ccccc2)n1-c1ccccc1)c1ccc[nH]1,16.4%
3,COc1cccc(CN2CCN(Cc3ccc4cccc(F)c4n3)CC2CCO)c1 (centres unmarked),-39.9%
4,O=C(NC1CCN(C(=O)NCc2ccccc2)CC1)c1ccc(F)cc1,-15.8%
5,CCCN(CCC)CCNC(=O)c1cc2c(-c3ccccc3F)nn(C)c2s1,-47.2%
6,O=c1cc(-c2ccccc2Cl)oc2ccc([N+](=O)[O-])c(O)c12,9.93%
7,COc1ccc(C2SCCN2C(=O)c2ccc([N+](=O)[O-])cc2)cc1 (centres unmarked),-70%
8,Cn1c(COc2ccccc2)nnc1SCc1nc2ccccc2[nH]1,-9.92%
9,CCOC(=O)Cn1c(S(=O)(=O)Cc2ccccc2Cl)nc(-c2ccccc2)c1-c1ccccc1,-6.2%
10,CSc1ncc(CN2CCN(C(C)C)C(CCO)C2)cn1 (centres unmarked),-2.82%
11,N=c1n(Cc2ccccc2)c2ccccc2n1Cc1ccccc1,-62.1%
12,O=C1c2ccccc2C(=O)N1CCCCSc1nnc2ccccn12,-22.7%
13,O=C(c1ccc2c(c1)OCO2)C1CCCN(Cc2cn[nH]c2-c2cccc(F)c2)C1 (centres unmarked),-78.1%
14,CCOC(=O)C1(CCc2ccccc2)CCN(Cc2csc(C(C)=O)c2)CC1,-74.8%
15,Cc1ccccc1OCC(O)Cn1c(NCc2ccco2)nc2c1c(=O)[nH]c(=O)n2C (centres unmarked),4.8%
16,Cc1ccc(N2CC(C(=O)OCC(=O)C(C)(C)C)CC2=O)cc1 (centres unmarked),-4.69%
17,CCN(Cc1ccccc1)C(=O)COc1ccccc1,9.21%
18,CCCCCc1cc(=O)oc2c(C(CCN3CCCC3)c3ccc(N(C)C)cc3)c(OC)cc(OC)c12 (centres unmarked),-57.5%
19,Cc1cc(-c2ccccc2)n(-c2ccc(C(=O)N3CCN(c4ncccn4)CC3)cc2)n1,-56.4%
20,CC1=C(C(=O)NC2CC(C)(C)Cc3c2cnn3-c2ccc(C)cc2)OCCO1 (centres unmarked),3.64%
21,O=S(=O)(c1ccccc1)N1CCN(C2CCN(Cc3ccccc3)CC2)CC1,-64%
22,Clc1ccc(CSc2nnc(-c3cccnc3)n2Cc2ccco2)c(Cl)c1,-68.7%
23,CC(Sc1nncn1C)C(=O)Nc1ccccc1-c1ccccc1 (centres unmarked),8.27%

row,SMILES,"hERG current change (%, negative = inhibition) at 10uM"
1,O=C(CCNS(=O)(=O)c1ccccc1)Nc1ccc(Cl)cc1C(=O)c1ccccc1,-32.9%
2,COc1ccc(N2C(=O)NC(=O)/C(=C/c3cccc(OC(=O)c4cccs4)c3)C2=O)cc1Cl,-2.57%
3,CN1CCN(CCC(=O)Nc2ccccc2Cl)CC1,-1.75%
4,Cc1ccc(CNC(=O)C2CCCN(Cc3cnn(-c4ccccc4)c3-n3cccc3)C2)cc1 (centres unmarked),-65.3%
5,CCOC(=O)C1=C(COC(=O)[C@H](C)NS(=O)(=O)c2ccc(NC(C)=O)cc2)NC(=O)NC1C (some centres unmarked),21.2%
6,COC(=O)C1(Cc2cc(-c3ccc(Cl)cc3)no2)CCN(C(=O)OC(C)(C)C)CC1,-22.8%
7,O=C(CSc1nc2[nH]ncc2c(=O)[nH]1)Nc1cccc(Cl)c1,4.2%
8,COc1cc(O)c(C(CCN2CCCCC2)c2cc(OC)c(OC)c(OC)c2)c(OC)c1 (centres unmarked),4.24%
9,CN(C)C1=NC[C@H](Cc2ccccc2)N1CCc1ccc(F)cc1,-60.6%
10,C[N+]1(CC(O)COCC2COc3ccccc3O2)CCOCC1.[I-] (centres unmarked),18.3%
11,CCOc1ccc(COC(=O)C2CC(=O)N(CCc3ccccc3)C2)cc1OC (centres unmarked),-21.6%
12,O=S(=O)(c1cccc(Br)c1)N1CCN(C(=S)NCC2CCCO2)CC1 (centres unmarked),11.6%
13,Cc1ccc(S(=O)(=O)N2CCCCC2)cc1NC(=O)CSc1ncnc2ccccc12,-36.2%
14,COc1ccc(N2CCN(CCNC(=O)Nc3ccc([N+](=O)[O-])cc3OC)CC2)cc1,-17.1%
15,Cc1ccc(-c2cc(C(=O)N3CCOCC3)c3ccccc3n2)cc1,-3.91%
16,COc1ccc(C(=O)NC(C)c2ccc(-n3ccnc3)cc2)c(OC)c1OC (centres unmarked),-53.1%
17,CCN(CC)Cc1c(C(=O)N/N=C/c2ccco2)nnn1-c1nonc1N,-14.3%
18,Nc1ccc(-n2cnc3cc([N+](=O)[O-])ccc32)cc1,1.35%
19,Cn1c2ccccc2c2ncn(CCCN3CCOCC3)c(=O)c21,-16.6%
20,Fc1cnc(Cl)nc1N1CCN(c2ccccc2)CC1,-17.4%

# From PMC4336329 (PLoS ONE, 2015)
